Activity change data for 87 compounds are collected here from PubChem BioAssay AID743279 (National Center for Advancing Translational Sciences (NCATS), 2014).

The structures appear in SMILES notation. The campaign covered roughly 360,000 compounds. About 17,000 (4.7%) were called active. About 5% were inconclusive and are not listed. Many of the other results were omitted from the sample, so actives are more common in it than they were. Unmarked numbers belong to inactive results. Rule as the data show it: active = activity change below about -50%; inconclusive = mostly about -30% to -49%; inactive = weaker than that.
% is scaled to controls: 0 for no effect and ±100 for the full control effect.

The nature of the test: qHTS for Inhibitors of Inflammasome Signaling: IL-1-beta AlphaLISA Primary Screen. The conditions noted are these: THP-1 LPS/ATP IL-1B secretion, 16 h; at 57.5 µM, hits give low values. The method, boiled down:
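THP-1 cells pretreated 1 hr with compounds (up to 57.5 uM final), then stimulated with LPS (250 ng/mL final) plus ATP (1.25 mM final); secreted IL-1B measured by AlphaLISA after 16 hr, decreased signal indicating inhibition.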
Background: Quantitative high-throughput screening tests each substance at several concentrations.
Consider `CC(=O)c1cccc(-c2cnc3c(NC=O)cc(-c4cccc(C(=O)N(C)C)c4)cn23)c1`, for which the activity change was 107%.
For `CN1C[C@@H](CO)O[C@@H](n2cnc3c(N4CCN(CCO)CC4)ncnc32)C1`, the activity change is 23.3%.
For `Cc1ccc([C@H]2N[C@]3(CCCN(CC4CCCCC4)C3=O)[C@H]3C(=O)N(Cc4ccccc4)C(=O)[C@@H]23)cc1` the value was -9.33%; for `CCc1nc2c(OCc3ccccc3)cccn2c1N(C)C(=O)c1ccco1`, -17.3%.
For `CCCCN1CC(N2CCN(Cc3cccc(C)c3)CC2)CS1(=O)=O` (configuration not stated) the value was -1.82%; for `CCOc1ccc(C(=O)Nc2cccc(-c3ccc4nncn4n3)c2)cc1`, 0%; for `CN(C)CCCn1c(N)c(C#N)c2nc(C#N)c(C#N)nc21`, -105% (active).
The result for `COCCCNC(=O)CN1C(=O)CSc2ccc(S(=O)(=O)N3CCOCC3)cc21` reads -5.17%.
On to `CC(Sc1nncn1C)C(=O)NCCC1=CCCCC1` (configuration not stated), for which the activity change is 1.27%.
For `O=C(Nc1ccc(F)cc1)C(CCc1ccccc1)N1CCN(CC(=O)N2CCCC2)CC1` (configuration not stated) the value was -1.84%; for `CCc1nc2c(=O)[nH]cnc2o1`, -0.15%; for `Cc1[nH]c2ccccc2c1C(=O)COC(=O)c1c(-c2ccccc2)noc1C`, -59.9% (active).
Regarding `O=C(NCc1ccccc1)c1cccc(NC(=O)C2CCCCC2)c1`, the activity change is -13.6%.
With `COC(=O)c1ccc(NCC(=O)c2ccccc2)cc1`, the activity change was -20.4%.
The result for `N#CCSc1nc2c(c(=O)n1Cc1ccccc1)C1(CCCC1)Cc1ccccc1-2` reads 4.25%; that for `CN(C)CCNC(=O)c1ccc(Cl)c2cc3ccccc3nc12`, -112% (active).
The result for `Brc1ccc(OCCn2ccnc2)cc1` reads -15%; that for `OC(c1cc(Cl)cc(Cl)c1)c1ncc(-c2ccccc2C(F)(F)F)[nH]1` (configuration not stated), -7.73%.
For the compound `COC(=O)c1ccc(NC(=O)C23CC4CC(C2)CC(n2cnc(Cl)n2)(C4)C3)cc1`, the activity change is 54.6%.
Turning to `O=C(/C=C/c1ccc([N+](=O)[O-])o1)NNC(=O)c1ccc(F)cc1`, the activity change was -102% (active).
In the case of `CN(C(=O)COC(=O)c1cc(=O)[nH]c2ccccc12)C1CCCCC1`, the activity change is 0%.
For `C[C@H](CO)N1C[C@H](C)[C@@H](CN(C)C(=O)c2cccc(F)c2)Oc2cc(-c3cncnc3)ccc2S1(=O)=O` the value was 3.54%; for `CCc1nc(C)cn1S(=O)(=O)c1cc([N+](=O)[O-])ccc1Cl`, -82.5% (active).
With `O=C(COc1ccccc1F)Nc1nc(-c2ccccn2)cs1`, the activity change is 33.3%.
In the case of `CC(CN1CCC(n2nccc2NC(=O)C2CCCC2)CC1)c1ccccc1` (configuration not stated), the activity change is -14%.
The result for `CC(c1ccccn1)N(CCN(C)C)C(=S)Nc1ccccc1F` (configuration not stated) reads 0%; that for `CCN(CC)S(=O)(=O)c1cc(C(=O)Nc2cc(S(=O)(=O)N3CCOCC3)ccc2N2CCCC2)ccc1F`, -10.4%.
The result for `COc1ccc(C(CCN(Cc2ccc(OC)c(OC)c2)C(=O)CCl)c2ccccc2)cc1` (configuration not stated) reads -101% (active).
Regarding `Cc1ccccc1-c1nc(CS(=O)(=O)CC(=O)NC(C)c2ccccc2)c(C)o1` (configuration not stated), the activity change was -61.7% (active).
Regarding `Cc1ccc(C(=O)C[n+]2cc(-c3ccccc3)n3c2CCCCC3)cc1`, the activity change is -83.1% (active).
For `CC(C)c1cc(C(=O)O)n[nH]1` the value was -10.8%; for `O=S(=O)(N1CCCCC1)N1CCNCC1`, 18.8%.
With `CC(C)OC(=O)c1ccc(NCc2cc(O)ccc2O)cc1Cl`, the activity change was 0%.
The result for `Cc1ccc(Cc2c(-c3ccc(C)cc3)nc3c4ccccc4ccn23)cc1` reads 27.7%; that for `COc1cc(F)ccc1-c1cc(C(=O)NCC2CCCCC2)[nH]n1`, -19.4%; that for `ClC1(Cl)CC1CSc1ncn[nH]1` (configuration not stated), -1.77%.
Turning to `Cc1cccn2c(=O)c(/C=C(\C#N)S(=O)(=O)c3ccc(Cl)cc3)c(N3CCC(C(N)=O)CC3)nc12`, the activity change was 0%.
With `COc1ccc(C(O)c2nc(-c3ccc(OC)nc3)cs2)cc1` (configuration not stated), the activity change is 36.7%.
With `CCC(=O)N1CCC(C)(C(=O)Nc2cc(OC)c(OC)c(OC)c2)C1` (configuration not stated), the activity change was 33.3%.
For `COc1ccc(CCNc2nc(-c3cccc(NC(C)=O)c3)cs2)cc1OC` the value was -53.6% (active).
As for `CCOc1ccc(CCN2C(=O)c3cccnc3C2=O)cc1OCC`, the activity change was -0.139%.
For `C/C(CC(=O)Nc1cccc(F)c1)=N\NC(=O)C(=O)NC1CCCCC1` the value was -10.5%; for `C#CCOc1ccc(/C=C2/C(=O)ON=C2C)cc1OCC`, -87.9% (active); for `N#Cc1ccc(OCC(=O)Nc2nc(-c3ccccn3)cs2)cc1`, 69.5%.
`Cc1cc(C)c(C2C3=C(Nc4c2c(C)nn4-c2ccccn2)c2ccccc2C3=O)c(C)c1` (configuration not stated): the activity change is -68.9% (active).
For the compound `Cc1ccc2c(c1)C1CN(C)CCC1N2C(=S)Nc1ccc(Cl)cc1Cl` (configuration not stated), the activity change was -84.8% (active).
Take `CC(=O)Nc1ccc(NC(=O)COc2ccc(S(=O)(=O)NC(C)c3ccccc3)cc2)cc1` (configuration not stated): the activity change is 18.3%.
The result for `CN(C)CCOc1ccc(Cl)cc1C(C)(C)C` reads -13.6%; that for `CCCNC(=O)C1(C)CCCN(Cc2cccc(C(F)(F)F)c2)C1` (configuration not stated), -10.2%.
For `CCN(CCCNC(=O)c1ccc2c(c1)NC(=O)CN2C)c1cccc(C)c1` the value was -98.2% (active); for `Cc1ccc(C)c(S(=O)(=O)Nc2cc(C)on2)c1`, -7.66%; for `CCCCC[C@H](C)N1C[C@@H](COCc2ccccc2)Oc2cc(N3CCC[C@@H]3CO)ccc2S1(=O)=O`, 0.594%.
The result for `O=C(/C=C/c1cccc(C(F)(F)F)c1)N1CCN(c2ccccn2)CC1` reads -95.2% (active); that for `Cc1ccc(S(=O)(=O)N(CCc2ccccc2)c2ccc3c(c2)C2CC3CCN2C(=O)OCc2ccccc2)cc1` (configuration not stated), -16.8%; that for `CC(=O)Nc1cc(-c2ccc(N3CCN(C)CC3)cc2)cn2c(-c3cccc(C(=O)N(C)C)c3)cnc12`, -6.52%.
As for `COc1ccc(NC(=S)NC2CCS(=O)(=O)C2)cc1` (configuration not stated), the activity change was 7%.
For `NC(=O)Cc1ccc2sc(-c3ccccc3)nc2c1` the value was -14.8%.
For `COC(=O)[C@H](CCSC)NC(=O)Nc1ccc(OC)cc1`, the activity change is 16.7%.
The result for `COc1cccc(OCc2nnc3n2N=C(c2ccccc2)C(CC(=O)O)S3)c1` (configuration not stated) reads 29.1%; that for `CC(C)(C)OC(=O)C[C@@H]1C/C=C\C[C@@H](CC(=O)N(CCO)Cc2ccccc2)C(=O)N[C@H](Cc2ccccc2)COC1=O`, -12.5%; that for `CC(=O)Nc1ccc(C(=O)OCC(=O)Nc2ccc([N+](=O)[O-])cc2C(F)(F)F)cc1`, -1.11%.
The result for `COc1ccc(NC(=O)CC2SC(N3CCCCC3)=NC2=O)cc1OC` (configuration not stated) reads 3.71%; that for `CC(=O)Oc1ccc(-c2nc3c(C)cccc3c(=O)o2)cc1`, 24.4%; that for `COc1ccc(CCc2nnc(CCC(=O)NCc3cnn(-c4ccccc4C)c3)o2)cc1`, 0%.
The result for `CC(=O)Nc1cccc(-c2cc3nc(NCc4cccnc4)n(C)c(=O)c3s2)c1` reads -0.936%.
`C=CCn1c(Cn2nnc3ccccc32)nnc1SCC(=O)N/N=C/c1cc(Br)cc(OC)c1O`: the activity change was 1%.
As to `Cc1ccc(C(=O)N/C(=C/c2ccc(-c3cccc([N+](=O)[O-])c3)o2)C(=O)NCCCN(C)C)cc1`, the activity change was -105% (active).
For `Cn1c(NC(=O)c2ccccc2)nc2ccccc21` the value was 35.1%; for `O=c1c2c(-c3ccccc3)ccnc2[nH]n1-c1ccccc1`, -16.4%.
Regarding `CCOc1nc(OCC)nc(-n2cc(-c3ccccc3)nn2)n1`, the activity change is -60.1% (active).
As for `O=C(O)CC1(CC(=O)Nc2cccc(C(F)(F)F)c2)CCCC1`, the activity change is 16.7%.
`CN(C)c1ccc(/C=N/NC(=O)C(O)c2ccc(Br)cc2)cc1` (configuration not stated): the activity change was -3.94%.
For `CCOc1ccc(NC(=O)c2ccccc2NS(C)(=O)=O)cc1` the value was -7.57%; for `COc1ccc(CCNc2nc3ccc(C)cc3n3cnnc23)cc1OC`, 13.3%.
For `Cc1ccnc(NC(=O)Cn2ccc([N+](=O)[O-])n2)c1`, the activity change is 15.1%.
In the case of `CC(=O)C[C@@H]1OC[C@H](CO)N1S(=O)(=O)c1ccc(C)cc1`, the activity change was 5.63%.
Consider `CCC(C)Sc1nc(C)nc2c1c(=O)n(C)c(=O)n2C` (configuration not stated), for which the activity change is 11.7%.
The result for `COc1ccc(N(C)C(=O)CCS(=O)(=O)c2cccc3nsnc23)cc1` reads -11.5%.
On to `Nc1nc2c(ncn2[C@@H]2O[C@H](CNS(=O)(=O)N3CCc4ccccc4C3)[C@@H](O)[C@H]2O)c(=O)[nH]1`, for which the activity change is 0.653%.
For `CN(C)CCN(C(=O)CN1C(=O)c2ccccc2C1=O)c1nc2cc3c(cc2s1)OCCO3` the value was 10%; for `CCOc1ccc2[nH]c(=O)c(CN(Cc3nnnn3Cc3ccccc3)CC3CCCO3)cc2c1` (configuration not stated), -63.9% (active).
The result for `O=C1Nc2ccccc2-n2nnnc2C1N1CCN(c2cccc(C(F)(F)F)n2)CC1` (configuration not stated) reads -29.2%; that for `COc1cccc(C(O)Cc2nc3ccccc3n2C)c1OC` (configuration not stated), 11.4%.
With `O=C(Cc1ccc(S(=O)(=O)N2CCOCC2)s1)NCCOc1ccccc1F`, the activity change was 6.24%.
For `Cc1cc(NC(=O)CCC(=O)N(CC(=O)NC2CCCC2)c2ccc(F)cc2)no1` the value was 8.19%.
The result for `CCN(CC)c1ccc(NC(=O)CN2CCN(c3ccccn3)CC2)cc1` reads 2.92%; that for `COc1ccccc1CN1CCN(C(c2ccccc2)c2ccccc2)CC1`, -16.2%.
